Six compounds from PubChem BioAssay (Tox21) can be followed below.

Where “and” joins values, the source holds several entries; their conditions need not be identical. Equal entries are not always repeated. Inconclusive results are not listed. Calls of active or inactive are those of the source. Unless noted, calls come from the whole dose curve; as a rule, active = well fitted curve in the direction sought with a large enough effect in the repeat runs; inconclusive = weak or mixed curves; inactive = no such curve, though single readings can be large; an effect the other way counts as inactive or inconclusive.

The nature of experiment [1]: A CellTox Green Cytotoxicity Assay to monitor cytotoxicity in HepG2 cells - 0 hour (AID 1224882). Note: nearly all actives have a fitted effect of over 35% in size. An outline of the steps:
(§1)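 Fluorescent DNA-binding dye, 600 HepG2 cells/well, 5 h preincubation then compound in DMSO; same plates read at 0–40 h, 37 C.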

Experiment [2] is described as follows: A CellTox Green Cytotoxicity Assay to monitor cytotoxicity in HepG2 cells - 32 hour (AID 1224883). Note: nearly all actives have a fitted effect of over 50% in size. Note: potency is the fitted concentration of half-maximal effect. An outline of the steps:
as §1

Experiment [3] in a line: A CellTox Green Cytotoxicity Assay to monitor cytotoxicity in HEK293 cells - 8 hour (AID 1224884). Note: nearly all actives have a fitted effect of over 35% in size. An outline of the steps:
(§2)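 Homogeneous no-lysis format: HEK293 cell suspension mixed with CellTox Green reagent, seeded, incubated 5 h at 37 C/5% CO2, then dosed by pintool with compound in DMSO.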

Experiment [4] in a line: qHTS RealTime-Glo MT Cell Viability Assay in HepG2 cells - 16 hour (AID 1224885). Note: nearly all actives have a fitted effect of over 50% in size. In outline: (§3)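 Viability was tracked continuously by NanoLuc luminescence from prosubstrate reduced by living HepG2 cells, at successive time points over 40 h of compound exposure. Cells with reagent were preincubated 5 h at 37 °C before compound addition.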
Background: In qHTS, concentration-response curves come from the screen itself.

Experiment [5] in a line: qHTS RealTime-Glo MT Cell Viability Assay in HEK293 cells - 24 hour (AID 1224886). Note: nearly all actives have a fitted effect of over 50% in size. Note: potency is the fitted concentration of half-maximal effect. An outline of the steps: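 Viability tracked continuously by luminescence as live cells reduce a prosubstrate for NanoLuc; HEK293 cells preincubated 5 h, compound-treated at 37 C, and read at 0, 8, 16, 24, 32 and 40 h.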
A short description of experiment [6]: A CellTox Green Cytotoxicity Assay to monitor cytotoxicity in HEK293 cells - 16 hour (AID 1224888). Note: nearly all actives have a fitted effect of over 35% in size. An outline of the steps: as §2
Experiment [7] in a line: qHTS RealTime-Glo MT Cell Viability Assay in HepG2 cells - 0 hour (AID 1224889). Note: nearly all actives have a fitted effect of over 50% in size. An outline of the steps:
as §3

The nature of experiment [8]: A CellTox Green Cytotoxicity Assay to monitor cytotoxicity in HepG2 cells - 8 hour (AID 1224890). Note: nearly all actives have a fitted effect of over 45% in size. An outline of the steps: as §1
Experiment [9] can be described thus: qHTS assay to identify small molecule antagonists of the estrogen receptor alpha (ER-alpha) signaling pathway using the BG1 cell line in the presence of 0.1 nM 17-beta-estradiol - cell viability counter screen (AID 1259241). Note: nearly all actives have a fitted effect of over 40% in size. Note: potency is the fitted concentration of half-maximal effect. In outline: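 Cytotoxicity counter-screen: live-cell protease activity measured by fluorescence (30 min reagent step) in the same wells. Cells were VM7Luc4E2 with endogenous ER-alpha and ERE-driven luciferase, treated 22 hr at 37C alongside 0.1 nM 17beta-estradiol final.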

A short description of experiment [10]: qHTS assay to identify small molecule antagonists of the androgen receptor (AR) signaling pathway using the MDA cell line in the presence of 0.5 nM R1881 - cell viability counter screen (AID 1259242). Note: nearly all actives have a fitted effect of over 45% in size. Note: potency is the fitted concentration of half-maximal effect. In outline: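 Human breast carcinoma MDA-kb2 cells, cultured without CO2, receive compounds alongside 0.5 nM (final) R1881 agonist. After 16 hr at 37C, viability is taken as live-cell protease signal.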

The nature of experiment [11]: qHTS assay to identify small molecule phospholipidosis (PLD) inducers (AID 1259344; active = well fitted curve in the direction sought with a large enough effect; an effect the other way counts as inactive or inconclusive). An outline of the steps:
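Read-out is LipidTOX Red fluorescence (ex 595/em 615) imaged in HepG2 cells after 24 h compound exposure at 37 C, with Hoechst nuclear counterstain (ex 352/em 461) allowing per-cell normalisation.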

Experiment [12] can be described thus: qHTS assay to identify small molecule HDAC inhibitors (AID 1259364). Note: potency is the fitted concentration of half-maximal effect.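 Note: wild-type HCT-116 cells with endogenous class I/II HDAC activity; nearly all actives have a fitted effect of over 45% in size.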 An outline of the steps: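 After a 2 hr compound incubation (37C, 5% CO2), HCT-116 cells seeded at 1,500/well the day before received HDAC-Glo reagent; signal read as luminescence after 30 min at room temperature.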
Experiment [13] is described as follows: qHTS assay to identify small molecule HDAC inhibitors - cell viability counter screen (AID 1259365). In outline: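 CellTiter-Glo luminescence (30 min, room temperature) reported viability after a 2 h compound exposure at 37 C. Cells: wild-type HCT-116, 1,500 per well, seeded the night before.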
A short description of experiment [14]: qHTS assay to identify small molecule agonists of the sonic hedgehog signaling (Shh) pathway - cell viability counter screen (AID 1259366). Note: nearly all actives have a fitted effect of over 50% in size. Note: potency is the fitted concentration of half-maximal effect. In outline:
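Cytotoxicity counter screen: CellTiter-Fluor reagent added after 23 h compound exposure, then 1 h at 37C and fluorescence read. Cells were 3T3 Gli1-Luc, seeded 2,000 per well and dosed 4 h post-plating.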

Experiment [15] can be described thus: qHTS assay to identify small molecule antagonists of the sonic hedgehog signaling (Shh) pathway - cell viability counter screen (AID 1259367). Note: nearly all actives have a fitted effect of over 55% in size. Note: potency is the fitted concentration of half-maximal effect. An outline of the steps: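 Fluorescence read-out (CellTiter-Fluor, 1 hr at 37C) taken after 23 hr compound treatment of 3T3 Gli1-Luc cells stimulated with conditioned medium. Cells were seeded at 2,000 per well and pre-incubated 4 hr.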

The nature of experiment [16]: qHTS assay to identify small molecule agonists of the sonic hedgehog signaling (Shh) pathway (AID 1259368; calls by dose curve;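 note: NIH/3T3-derived 3T3Gli1-Luc cells carrying a stable Gli1-driven firefly luciferase reporter; series mostly up to about 92 µM; nearly all actives have a fitted effect of over 15% in size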). In outline: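 Stable NIH/3T3 Gli1-Luc reporter clone; 24 hr cpd exposure after a 4 hr settling period; luminescence endpoint.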
A short description of experiment [17]: qHTS assay to identify small molecule antagonists of the sonic hedgehog signaling (Shh) pathway (AID 1259369; calls by dose curve; note: nearly all actives have a fitted effect of over 45% in size). An outline of the steps: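 Gli1 transcriptional reporter (firefly Luc) in NIH/3T3 background, conditioned-medium activated. 24hr exposure, luminescence endpoint.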
Experiment [18] is described as follows: qHTS RealTime-Glo MT Cell Viability Assay in HEK293 cells - 8 hour (AID 1224887). Note: nearly all actives have a fitted effect of over 50% in size. Note: potency is the fitted concentration of half-maximal effect. In outline:
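Measured as luminescence from the same continuously cultured HEK293 wells at successive time points (0, 8, 16, 24, 32, 40 h) after compound addition. Reagent present from seeding; dosing at 5 h; incubation 37 C.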

Experiment [19] deals with Estrogen receptor (Homo sapiens) (UniProt P03372). Kind of experiment: qHTS assay to identify small molecule antagonists of the estrogen receptor alpha (ER-alpha) signaling pathway using the BG1 cell line in the presence of 0.1 nM 17-beta-estradiol (AID 1259244). Note: nearly all actives have a fitted effect of over 50% in size. In outline:
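Seeding of stripped-serum-adapted VM7Luc4E2 cells, 24 h attachment, compound transfer, then 0.1 nM final 17beta-estradiol; after 22 h incubation, ONE-Glo reagent and luminescence reading.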

Sequence of Estrogen receptor (Homo sapiens) (P03372 whole entry, looked up): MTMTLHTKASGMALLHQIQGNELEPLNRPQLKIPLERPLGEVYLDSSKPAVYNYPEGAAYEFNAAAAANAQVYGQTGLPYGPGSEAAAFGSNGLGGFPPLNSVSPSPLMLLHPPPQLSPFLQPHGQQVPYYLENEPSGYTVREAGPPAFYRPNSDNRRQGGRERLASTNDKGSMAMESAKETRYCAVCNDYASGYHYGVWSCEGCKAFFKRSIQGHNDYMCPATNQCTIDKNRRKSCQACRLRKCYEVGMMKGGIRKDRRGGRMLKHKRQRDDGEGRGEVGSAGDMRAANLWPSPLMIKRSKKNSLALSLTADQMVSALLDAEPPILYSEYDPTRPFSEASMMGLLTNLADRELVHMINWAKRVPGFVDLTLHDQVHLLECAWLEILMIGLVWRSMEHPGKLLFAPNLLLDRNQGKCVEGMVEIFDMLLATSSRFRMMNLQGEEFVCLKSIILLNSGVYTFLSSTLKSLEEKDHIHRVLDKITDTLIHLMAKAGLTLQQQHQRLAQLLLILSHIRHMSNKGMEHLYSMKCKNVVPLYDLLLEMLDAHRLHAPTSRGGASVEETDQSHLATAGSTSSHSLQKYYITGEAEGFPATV

Turning to `CC(C)c1c(C(=O)Nc2ccccc2)c(-c2ccccc2)c(-c2ccc(F)cc2)n1CC[C@@H](O)C[C@@H](O)CC(=O)O`, the Potency result in experiment [1], in experiment [3], in experiment [4], in [5], in [6] and in [7] was “inactive” each time. Further, the Potency result in experiment [8], in experiment [9], in experiment [10], in [11], in experiment [12] and in [13] was “inactive” in each case. Also, the Potency result in experiment [14], in experiment [15] and in experiment [17] was “inactive” each time. In experiment [2], the Potency is 2.98 µM (active) and 10.2 µM (active) and 6.01 µM (active). Besides, the compound was classed as inactive in experiment [16].
Turning to `CN1CCC[C@H]1c1cccnc1`, the Potency result in experiment [1], in experiment [2], in experiment [3], in experiment [4], in [5] and in experiment [18] was “inactive” throughout. In addition, the Potency entry in experiment [6], in experiment [7], in experiment [8], in [9], in experiment [10] and in experiment [12] was “inactive” in each case. Besides, the Potency entry in experiment [13], in experiment [14], in experiment [15] and in experiment [17] was “inactive” in each case. For the same compound, the result in experiment [16] was inactive.
Turning to `Cc1ccc(S(=O)(=O)O)cc1`, the Potency entry in [1], in [2], in experiment [3], in [4], in experiment [5] and in experiment [18] was “inactive” throughout. For the same compound, the Potency result in experiment [6], in [7], in experiment [8], in experiment [9], in experiment [10] and in [12] was “inactive” each time. Besides, the Potency entry in experiment [13], in [14], in [15] and in experiment [17] was “inactive” in each case. The compound was classed as inactive in [16].
As to `Nc1c(N=Nc2ccc(-c3ccc(N=Nc4cc(S(=O)(=O)O)c5ccccc5c4N)cc3)cc2)cc(S(=O)(=O)O)c2ccccc12`, the Potency result in [1], in [2], in experiment [3], in experiment [6], in experiment [8] and in experiment [11] was “inactive” each time. The Potency result in [12], in experiment [13] and in experiment [17] was “inactive” each time. Besides, the Potency in experiment [5] was 43.6 µM (active); in experiment [18], 24.5 µM (active); in experiment [9], 12.2 µM (active); in experiment [10] it was 27.3 µM (active); in experiment [14], 17.2 µM (active); in [15] it was 15.3 µM (active). Besides, the outcome in [16] was inactive.
`O=C(Nc1ncc([N+](=O)[O-])s1)c1cccs1`: the Potency entry in [1], in experiment [2], in experiment [3], in [4], in [5] and in [18] was “inactive” throughout. The Potency entry in experiment [6], in [7], in experiment [8], in experiment [19], in experiment [11] and in [14] was “inactive” in each case. Besides, the Potency entry in experiment [17] was “inactive”. Moreover, in experiment [12], the Potency is 0.422 µM (active).
Consider `CCCCCCCC(=O)OCC(COC(=O)CCCCCCC)OC(=O)CCCCCCC`, for which the Potency entry in experiment [2], in experiment [3], in [4], in experiment [5], in [18] and in experiment [6] was “inactive” throughout. The Potency entry in experiment [7], in experiment [8], in experiment [9], in experiment [10], in experiment [19] and in experiment [11] was “inactive” in each case. Moreover, the Potency entry in experiment [12], in experiment [13], in [14], in experiment [15] and in experiment [17] was “inactive” throughout. Also, the compound was called inactive in [16].
